Data from the supplement of paper PMC8728848.
Many of the other results were omitted from the sample, so the strongest signals are more common in it than they were.

What was measured:
Assay in all cases: glycan array binding signal (z-score within array); higher = stronger binding
Conditions in all cases: glycan notation: IUPAC condensed, linker removed
Fuc(a1-2)Gal(b1-4)Glc6S = target: Fuc(a1-2)Gal(b1-4)Glc6S
Summary of the method: (§1)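 Glycan array data came from 3228 arrays in the Consortium for Functional Glycomics database, and only arrays with an available protein sequence were kept. Glycan names were put into IUPAC-condensed notation, and columns mapping to the same glycan were averaged. The binding signal is a within-array Z-score, averaged across arrays of one protein sequence run at different concentrations or buffers and across linkers. A negative Z-score can be read as non-binding.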

[1] = target: Fuc(a1-2)Gal(b1-4)GlcNAc(b1-2)Man
Summary of the method: as §1

[2] = target: Fuc(a1-2)Gal(b1-4)GlcNAc(b1-2)Man(a1-3)[Fuc(a1-2)Gal(b1-4)GlcNAc(b1-2)Man(a1-6)]Man(b1-4)GlcNAc(b1-4)[Fuc(a1-6)]GlcNAc
Summary of the method: as §1

[3] = target: Fuc(a1-2)[Gal(a1-3)]Gal(b1-3)GlcNAc(b1-2)Man(a1-3)[Fuc(a1-2)[Gal(a1-3)]Gal(b1-3)GlcNAc(b1-2)Man(a1-6)]Man(b1-4)GlcNAc(b1-4)GlcNAc
Summary of the method: as §1

[4] = target: Fuc(a1-2)[GalNAc(a1-3)]Gal(b1-4)GlcNAc
Summary of the method: as §1

[5] = target: Fuc(a1-2)[GalNAc(a1-3)]Gal(b1-4)GlcNAc(b1-3)Gal(b1-4)GlcNAc(b1-3)Gal(b1-4)GlcNAc
Summary of the method: as §1

Gal(a1-3)Gal(b1-3)GlcNAc = target: Gal(a1-3)Gal(b1-3)GlcNAc
Summary of the method: as §1

[6] = target: Gal(a1-3)Gal(b1-3)GlcNAc(b1-3)GalNAc
Summary of the method: as §1

[7] = target: Gal(a1-3)Gal(b1-4)GlcNAc(b1-2)Man(a1-3)[Gal(a1-3)Gal(b1-4)GlcNAc(b1-2)Man(a1-6)]Man(b1-4)GlcNAc(b1-4)GlcNAc
Summary of the method: as §1

[8] = target: Gal(a1-3)Gal(b1-4)[Fuc(a1-3)]GlcNAc(b1-2)Man(a1-3)[Gal(a1-3)Gal(b1-4)[Fuc(a1-3)]GlcNAc(b1-2)Man(a1-6)]Man(b1-4)GlcNAc(b1-4)GlcNAc
Summary of the method: as §1

[9] = target: Gal(a1-3)[Gal(a1-4)]Gal(b1-4)GlcNAc
Summary of the method: as §1

[10] = target: Gal(a1-4)Gal(b1-4)GlcNAc(b1-2)Man(a1-3)[Gal(a1-4)Gal(b1-4)GlcNAc(b1-2)Man(a1-6)]Man(b1-4)GlcNAc(b1-4)GlcNAc
Summary of the method: as §1

Gal(b1-2)Gal = target: Gal(b1-2)Gal
Summary of the method: as §1

[11] = target: Gal(b1-3)GalNAc(b1-4)Gal(b1-4)Glc
Summary of the method: as §1

Gal(b1-3)GlcNAc = target: Gal(b1-3)GlcNAc
Summary of the method: as §1

[12] = target: Gal(b1-3)GlcNAc(b1-3)Gal(b1-4)GlcNAc(b1-2)[Gal(b1-3)GlcNAc(b1-3)Gal(b1-4)GlcNAc(b1-6)]Man(a1-6)[Gal(b1-3)GlcNAc(b1-3)Gal(b1-4)GlcNAc(b1-2)Man(a1-3)]Man(b1-4)GlcNAc(b1-4)[Fuc(a1-6)]GlcNAc
Summary of the method: as §1

[13] = target: Gal(b1-3)GlcNAc(b1-3)Gal(b1-4)[Fuc(a1-3)]GlcNAc
Summary of the method: as §1

Gal(b1-4)GlcNAc = target: Gal(b1-4)GlcNAc
Summary of the method: as §1

[14] = target: Gal(b1-4)GlcNAc(b1-3)Gal(b1-3)GlcNAc
Summary of the method: as §1

[15] = target: Gal(b1-4)GlcNAc(b1-3)Gal(b1-4)Glc
Summary of the method: as §1

[16] = target: Gal(b1-4)GlcNAc(b1-3)Gal(b1-4)GlcNAc(b1-3)Gal(b1-4)GlcNAc(b1-3)Gal(b1-4)GlcNAc(b1-2)Man(a1-3)[Gal(b1-4)GlcNAc(b1-3)Gal(b1-4)GlcNAc(b1-3)Gal(b1-4)GlcNAc(b1-3)Gal(b1-4)GlcNAc(b1-2)Man(a1-6)]Man(b1-4)GlcNAc(b1-4)GlcNAc
Summary of the method: as §1

[17] = target: Gal(b1-4)GlcNAc(b1-3)Gal(b1-4)GlcNAc(b1-3)GalNAc
Summary of the method: as §1

[18] = target: Gal(b1-4)GlcNAc(b1-3)[Gal(b1-4)GlcNAc(b1-6)]Gal(b1-4)GlcNAc
Summary of the method: as §1

[19] = target: Gal(b1-4)GlcNAc(b1-6)GalNAc
Summary of the method: as §1

[20] = target: GalNAc(a1-3)GalNAc(b1-3)Gal(a1-4)Gal(b1-4)GlcNAc
Summary of the method: as §1

[21] = target: GalNAc(b1-3)Gal(a1-4)Gal(b1-4)GlcNAc
Summary of the method: as §1

GalNAc(b1-4)Gal(b1-4)Glc = target: GalNAc(b1-4)Gal(b1-4)Glc
Summary of the method: as §1

GalNAc6S(b1-4)GlcNAc = target: GalNAc6S(b1-4)GlcNAc
Summary of the method: as §1

[22] = target: GlcNAc(a1-3)Gal(b1-4)GlcNAc
Summary of the method: as §1

[23] = target: GlcNAc(b1-2)Gal(b1-3)GalNAc
Summary of the method: as §1

[24] = target: GlcNAc(b1-3)Gal(b1-4)GlcNAc(b1-3)Gal(b1-4)GlcNAc(b1-3)Gal(b1-4)GlcNAc(b1-3)Gal(b1-4)GlcNAc(b1-2)Man(a1-3)[GlcNAc(b1-3)Gal(b1-4)GlcNAc(b1-3)Gal(b1-4)GlcNAc(b1-3)Gal(b1-4)GlcNAc(b1-3)Gal(b1-4)GlcNAc(b1-2)Man(a1-6)]Man(b1-4)GlcNAc(b1-4)GlcNAc
Summary of the method: as §1

[25] = target: GlcNAc(b1-3)Gal(b1-4)GlcNAc(b1-3)Gal(b1-4)GlcNAc(b1-3)GalNAc
Summary of the method: as §1

[26] = target: GlcNAc(b1-4)Gal(b1-4)GlcNAc
Summary of the method: as §1

[27] = target: GlcNAc(b1-4)GlcNAc(b1-4)GlcNAc(b1-4)GlcNAc(b1-4)GlcNAc
Summary of the method: as §1

[28] = target: Man(a1-3)[Man(a1-6)]Man(a1-6)[Man(a1-3)]Man(b1-4)GlcNAc(b1-4)GlcNAc
Summary of the method: as §1

[29] = target: Neu5Ac(a2-3)Gal(b1-3)GalNAc
Summary of the method: as §1

[30] = target: Neu5Ac(a2-3)Gal(b1-3)GlcNAc(b1-2)Man(a1-3)[GlcNAc(b1-4)][Neu5Ac(a2-3)Gal(b1-3)GlcNAc(b1-2)Man(a1-6)]Man(b1-4)GlcNAc(b1-4)GlcNAc
Summary of the method: as §1

[31] = target: Neu5Ac(a2-3)Gal(b1-3)[Fuc(a1-4)]GlcNAc(b1-3)Gal(b1-3)[Fuc(a1-4)]GlcNAc
Summary of the method: as §1

[32] = target: Neu5Ac(a2-3)Gal(b1-4)GlcNAc(b1-2)Man
Summary of the method: as §1

[33] = target: Neu5Ac(a2-3)Gal(b1-4)GlcNAc(b1-3)Gal(b1-4)GlcNAc(b1-3)Gal(b1-4)GlcNAc(b1-2)Man(a1-3)[Neu5Ac(a2-3)Gal(b1-4)GlcNAc(b1-3)Gal(b1-4)GlcNAc(b1-3)Gal(b1-4)GlcNAc(b1-2)Man(a1-6)]GalNAc
Summary of the method: as §1

[34] = target: Neu5Ac(a2-3)Gal(b1-4)GlcNAc(b1-6)GalNAc
Summary of the method: as §1

[35] = target: Neu5Ac(a2-3)Gal(b1-4)GlcNAc6S
Summary of the method: as §1

[36] = target: Neu5Ac(a2-3)Gal(b1-4)[Fuc(a1-3)]GlcNAc(b1-6)[Gal(b1-3)]GalNAc
Summary of the method: as §1

[37] = target: Neu5Ac(a2-3)Gal(b1-4)[Fuc(a1-3)]GlcNAc(b1-6)[Neu5Ac(a2-3)Gal(b1-3)]GalNAc
Summary of the method: as §1

[38] = target: Neu5Ac(a2-3)[GalNAc(b1-4)]Gal(b1-4)GlcNAc(b1-3)GalNAc
Summary of the method: as §1

[39] = target: Neu5Ac(a2-6)Gal(b1-4)GlcNAc(b1-2)Man(a1-3)[GlcNAc(b1-4)][Neu5Ac(a2-6)Gal(b1-4)GlcNAc(b1-2)Man(a1-6)]Man(b1-4)GlcNAc(b1-4)GlcNAc
Summary of the method: as §1

[40] = target: Neu5Ac(a2-6)Gal(b1-4)GlcNAc(b1-3)Gal(b1-4)GlcNAc(b1-2)Man(a1-3)[Neu5Ac(a2-6)Gal(b1-4)GlcNAc(b1-3)Gal(b1-4)GlcNAc(b1-2)Man(a1-6)]GalNAc
Summary of the method: as §1

[41] = target: Neu5Ac(a2-6)Gal(b1-4)GlcNAc(b1-3)Gal(b1-4)GlcNAc(b1-3)GalNAc
Summary of the method: as §1

[42] = target: Neu5Ac(a2-6)GalNAc(b1-4)GlcNAc
Summary of the method: as §1

[43] = target: Neu5Ac(a2-8)Neu5Gc(a2-3)Gal(b1-4)GlcNAc
Summary of the method: as §1

B1: PV12658A-bvu-496-32-496 (Bacteroides vulgatus) (protein)
chain: DLDGAITTPAAVELALNGIYYSLPGNGFNVIFPTVSGSFKAGTMWRQEIVSAGNAVYYSERMLPTLSFSDATEWDADYAVIKNANFLETACNRMSDGEFSGNRRAEVLGEIAYLRALAYFNILVRYCEFWDMNSEYGVVMRNEAPSVSNALKARSSVADSYQYILDQLEIAIEKAPDWKKLSQASKEAAKALKARVLLYAGKYTEAVAAVNDAIDTNSPLPEANYGDVFDKFSTTKEILFARVFDQKDATNTSTRQQCYGNSPTKKQGYWGPTNEYVELVGDDPRADAIFSKVDSLMDSRSSAVAYNLKSVKKLLNDANDMPVIFSRVSELYLIKAEALYRSGASISEAYAPIRKLRERAGAEIILPANNEELETAIFNEWMLELSFENWHEWFAMIRFAGYTEKPDFTRLLALNKTLREALEKEYEKSEAQGDNYYQRIIDRRIDAIPSSEISSNLECKQNPGY
Fuc(a1-2)Gal(b1-4)Glc6S
  glycan array binding signal (z-score): -0.163
[1]
  glycan array binding signal (z-score): -0.199
[2]
  glycan array binding signal (z-score): 0.201
[3]
  glycan array binding signal (z-score): 3.63
[4]
  glycan array binding signal (z-score): -0.36
[5]
  glycan array binding signal (z-score): 0.133
Gal(a1-3)Gal(b1-3)GlcNAc
  glycan array binding signal (z-score): 3.81
[6]
  glycan array binding signal (z-score): -0.252
[7]
  glycan array binding signal (z-score): 4.55
[8]
  glycan array binding signal (z-score): 0.883
[9]
  glycan array binding signal (z-score): 1.73
[10]
  glycan array binding signal (z-score): 7.57
Gal(b1-2)Gal
  glycan array binding signal (z-score): -0.301
[11]
  glycan array binding signal (z-score): 0.963
Gal(b1-3)GlcNAc
  glycan array binding signal (z-score): -0.316
[12]
  glycan array binding signal (z-score): 6.34
[13]
  glycan array binding signal (z-score): -0.533
Gal(b1-4)GlcNAc
  glycan array binding signal (z-score): -0.258
[14]
  glycan array binding signal (z-score): -0.494
[15]
  glycan array binding signal (z-score): -0.266
[16]
  glycan array binding signal (z-score): 5.64
[17]
  glycan array binding signal (z-score): 3.98
[18]
  glycan array binding signal (z-score): 0.41
[19]
  glycan array binding signal (z-score): -0.393
[20]
  glycan array binding signal (z-score): -0.573
[21]
  glycan array binding signal (z-score): -0.363
GalNAc(b1-4)Gal(b1-4)Glc
  glycan array binding signal (z-score): -0.027
GalNAc6S(b1-4)GlcNAc
  glycan array binding signal (z-score): -0.216
[22]
  glycan array binding signal (z-score): -0.069
[23]
  glycan array binding signal (z-score): -0.342
[24]
  glycan array binding signal (z-score): 0.265
[25]
  glycan array binding signal (z-score): 0.161
[26]
  glycan array binding signal (z-score): -0.358
[27]
  glycan array binding signal (z-score): -0.447
[28]
  glycan array binding signal (z-score): 0.012
[29]
  glycan array binding signal (z-score): -0.233
[30]
  glycan array binding signal (z-score): -0.433
[31]
  glycan array binding signal (z-score): -0.275
[32]
  glycan array binding signal (z-score): -0.265
[33]
  glycan array binding signal (z-score): 7.6
[34]
  glycan array binding signal (z-score): -0.479
[35]
  glycan array binding signal (z-score): -0.525
[36]
  glycan array binding signal (z-score): 4.21
[37]
  glycan array binding signal (z-score): -0.336
[38]
  glycan array binding signal (z-score): -0.198
[39]
  glycan array binding signal (z-score): -0.152
[40]
  glycan array binding signal (z-score): 10.6
[41]
  glycan array binding signal (z-score): -0.476
[42]
  glycan array binding signal (z-score): -0.163
[43]
  glycan array binding signal (z-score): 5.59
